In PubChem BioAssay:
Active and inactive are the calls of the source. No rule for the calls is given here.

molecular target: L-lactate dehydrogenase (Plasmodium falciparum (isolate CDC / Honduras)) (UniProt Q27743); assay: PfLDH activity inhibition – cell lysate, 3D7 strain, counter-screen for P. falciparum growth inhibition project (AID 2304);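 also: 0% = vehicle and 100% = reference inhibitor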; conditions: P. falciparum 3D7 crude extract, LDH APAD/NBT absorbance; at 2 µM; hits give high values
Sequence (Q27743 whole entry, looked up): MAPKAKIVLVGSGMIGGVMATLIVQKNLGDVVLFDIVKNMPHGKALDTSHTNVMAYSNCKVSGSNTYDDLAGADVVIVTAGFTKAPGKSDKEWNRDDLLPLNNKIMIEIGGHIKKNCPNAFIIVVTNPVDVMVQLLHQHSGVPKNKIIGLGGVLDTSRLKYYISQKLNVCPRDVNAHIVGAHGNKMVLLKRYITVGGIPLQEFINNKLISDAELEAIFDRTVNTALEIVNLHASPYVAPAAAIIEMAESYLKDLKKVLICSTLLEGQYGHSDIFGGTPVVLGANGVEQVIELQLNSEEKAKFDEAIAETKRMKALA

Compound | inhibition
Cc1nc(N)nc(N)c1-c1ccc(Br)c([N+](=O)[O-])c1 | 2% (inactive)
Cc1cc(NN=Cc2cccc([N+](=O)[O-])c2)c2cc(F)ccc2n1 | -5% (inactive)
CCCCCC(=O)NCC(NCCCNc1cc(=O)c2ccccc2[nH]1)c1cc(Br)cc(Br)c1 (configuration not stated) | -8% (inactive)
CCC(=O)c1c(C)n(-c2ncnc3c2nc(C)n3-c2ccc(C)cc2C)c2ccccc12 | -2% (inactive)
Cc1ccccc1NC1=NC(=S)N(c2cccc(C(F)(F)F)c2)C12CCC(C(C)(C)C)CC2 (configuration not stated) | 5% (inactive)
C=CCc1cc(Cc2cnc(N)nc2N)cc(CCC)c1O | -1% (inactive)
CCNc1cc(C)nc(Nc2ccc(F)cc2)n1 | -7% (inactive)
Cc1ccc2c(Cl)c(C(=O)N3CCCc4ccccc43)sc2c1 | 0% (inactive)
COc1ccc(CNCc2cccc(-c3csc(-c4nc5ccccc5[nH]4)c3)c2)cc1 | -1% (inactive)
CC(C)(C)c1ccc(OCCCON2C(N)=NC(N)=NC2(C)C)c(C(C)(C)C)c1 | 2% (inactive)
CC(=O)Nc1nc(C(=O)Nc2cccc(-c3ccc4c(cnn4CC4CC4)c3)c2)cs1 | 2% (inactive)
CN(Cc1ccc(NC(=O)CCC2CCN(C(=O)/C=C/c3ccc(Cl)c(Cl)c3)CC2)cc1)C1CCOCC1 | 0% (inactive)
O=C(NCc1cccs1)[C@H](Cc1ccccc1)Nc1ccnc(NCC2CCCCC2)n1 | -2% (inactive)
Cc1cc(N[C@@H](CC(C)C)C(=O)NCCOc2ccccc2)nc(NCCc2ccc(F)cc2)n1 | 1% (inactive)
Cc1cccc(OCC2CCN(c3ncc(C(=O)NC4CC4)cc3Cl)CC2)c1 | -2% (inactive)
O=c1cc(NCCCNCc2cc(Cl)cc(Cl)c2OCc2ccc(Cl)cc2)[nH]c2ccccc12 | 3% (inactive)
CC(C)N(CC(=O)c1ccc(O)c(C(=O)O)c1)Cc1ccccc1 | -7% (inactive)
Cc1ccc(NC(=O)Nc2ccc(Cn3ncc(N4CCCNCC4)c(Cl)c3=O)cc2)cc1 | -1% (inactive)
Oc1ccc2ccccc2c1CNCC1CCCCC1 | -5% (inactive)
Cc1cc(CN2CC[C@H](NC(=O)c3ccc(Cl)c(Cl)c3)C2)ccc1OCCN1CCCC1 | 0% (inactive)
CCN(CCN(C)C)Cc1ccc(-c2ccc(NS(=O)(=O)c3cccc(Cl)c3)cc2)cc1 | 4% (inactive)
CCOC(=O)[C@H](Cc1cc([N+](=O)[O-])c(Oc2ccc(OC)c(Cc3ccc(OC)c(C(C)C)c3)c2)c([N+](=O)[O-])c1)NC(=O)C(F)(F)F | -3% (inactive)
Cc1[nH]c2ccccc2c(=O)c1-c1ccc(Cl)cc1 | 2% (inactive)
c1ccc(CN2CCC(NCc3ccccc3-c3ccc(CNCc4ccc5c(c4)OCO5)cc3)CC2)cc1 | 3% (inactive)
COc1ccc(-n2nc(C(=O)NCCC3=CCCCC3)c3ccccc3c2=O)cc1 | -4% (inactive)
Nc1nc(N)c2c(Oc3cccc4ccccc34)cccc2n1 | 6% (inactive)
Cc1cc(N(C)C)nc(Nc2ccc(NC(=O)Nc3ccccc3)cc2)n1 | -2% (inactive)

system: not listed separately; assay: inhibition of 3D7 malaria parasite growth – strain 3D7 (AID 2306);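 also: 0% = DMSO wells and 100% = chloroquine plus artemisinin control wells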; conditions: P. falciparum 3D7 erythrocytic growth, LDH absorbance, 72 h; at 2 µM; hits give high values

Compound | growth inhibition
COc1ccc(C2C(C(=O)Nc3ccc(C)cc3Br)c3ccccc3C(=O)N2C)cc1 (configuration not stated) | 96% (active)
COc1ccc(CCN(C)CCCCc2ccc(NC(=O)c3cccc4c(=O)c5cc(F)ccc5sc34)cc2)cc1OC | 96% (active)
CS(=O)(=O)Nc1ccc(-c2ccc3ccnc(N)c3c2)cc1 | 85% (active)
Cc1c(NC(=O)COc2ccc(Cl)cc2C(=O)c2cc(F)cc(C(F)(F)F)c2)ccc2ncsc12 | 86% (active)
COc1c(Br)cc(Br)cc1-c1ccc(CN2CC3CCC2CC3)[nH]1 | 98% (active)
O=C(/C=C/c1ccc(Cl)c(Cl)c1)NCCCCCCN1CCCN(C(=O)Nc2cccc(Cl)c2)CC1 | 94% (active)
Cc1cc2ccc(/C=C/C(=O)NC3CCC(CCN4CCc5ccc(C#N)cc5CC4)CC3)cc2[nH]1 (configuration not stated) | 84% (active)
CC(C)(C)c1ccc(C(=O)NC2CCC(CCN3CCc4ccc(S(C)(=O)=O)cc4CC3)CC2)cc1C(F)(F)F (configuration not stated) | 88% (active)
CCN(CC)CCN(Cc1ccc(-c2ccc(C(F)(F)F)cc2)cc1)C(=O)Cn1c(CCc2c(F)cc(F)cc2F)nc(=O)c2ccccc21 | 89% (active)
CC(C)(C)c1ccc(CN2CCC(NC(=O)c3ccc(-c4ccccc4F)s3)CC2)cc1 | 85% (active)
C1=CN(Cc2ccccc2)C=CC1=C1C=Nc2ccccc21 | 90% (active)
CCOc1ccc(C(=O)Nc2ccc(-c3nc4ccccc4[nH]3)cc2)cc1[N+](=O)[O-] | 100% (active)
CCCC(C)Nc1nc(C)cc(N[C@@H](Cc2ccccc2)C(=O)Nc2ccc(OC)cc2)n1 (some centres not stated) | 100% (active)
Cc1nc(N)nc(N)c1-c1ccc(Br)c([N+](=O)[O-])c1 | 95% (active)
Cc1cc(NN=Cc2cccc([N+](=O)[O-])c2)c2cc(F)ccc2n1 | 102% (active)
CCCCCC(=O)NCC(NCCCNc1cc(=O)c2ccccc2[nH]1)c1cc(Br)cc(Br)c1 (configuration not stated) | 96% (active)
CCC(=O)c1c(C)n(-c2ncnc3c2nc(C)n3-c2ccc(C)cc2C)c2ccccc12 | 96% (active)
Cc1ccccc1NC1=NC(=S)N(c2cccc(C(F)(F)F)c2)C12CCC(C(C)(C)C)CC2 (configuration not stated) | 95% (active)
C=CCc1cc(Cc2cnc(N)nc2N)cc(CCC)c1O | 90% (active)
CCNc1cc(C)nc(Nc2ccc(F)cc2)n1 | 101% (active)

Compound | growth inhibition
Cc1ccc2c(Cl)c(C(=O)N3CCCc4ccccc43)sc2c1 | 99% (active)
COc1ccc(CNCc2cccc(-c3csc(-c4nc5ccccc5[nH]4)c3)c2)cc1 | 100% (active)
CC(C)(C)c1ccc(OCCCON2C(N)=NC(N)=NC2(C)C)c(C(C)(C)C)c1 | 93% (active)
CC(=O)Nc1nc(C(=O)Nc2cccc(-c3ccc4c(cnn4CC4CC4)c3)c2)cs1 | 95% (active)
CN(Cc1ccc(NC(=O)CCC2CCN(C(=O)/C=C/c3ccc(Cl)c(Cl)c3)CC2)cc1)C1CCOCC1 | 94% (active)
O=C(NCc1cccs1)[C@H](Cc1ccccc1)Nc1ccnc(NCC2CCCCC2)n1 | 83% (active)
Cc1cc(N[C@@H](CC(C)C)C(=O)NCCOc2ccccc2)nc(NCCc2ccc(F)cc2)n1 | 95% (active)
Cc1cccc(OCC2CCN(c3ncc(C(=O)NC4CC4)cc3Cl)CC2)c1 | 90% (active)
O=c1cc(NCCCNCc2cc(Cl)cc(Cl)c2OCc2ccc(Cl)cc2)[nH]c2ccccc12 | 98% (active)
CC(C)N(CC(=O)c1ccc(O)c(C(=O)O)c1)Cc1ccccc1 | 97% (active)
Cc1ccc(NC(=O)Nc2ccc(Cn3ncc(N4CCCNCC4)c(Cl)c3=O)cc2)cc1 | 84% (active)
Oc1ccc2ccccc2c1CNCC1CCCCC1 | 98% (active)
Cc1cc(CN2CC[C@H](NC(=O)c3ccc(Cl)c(Cl)c3)C2)ccc1OCCN1CCCC1 | 101% (active)
CCN(CCN(C)C)Cc1ccc(-c2ccc(NS(=O)(=O)c3cccc(Cl)c3)cc2)cc1 | 97% (active)
CCOC(=O)[C@H](Cc1cc([N+](=O)[O-])c(Oc2ccc(OC)c(Cc3ccc(OC)c(C(C)C)c3)c2)c([N+](=O)[O-])c1)NC(=O)C(F)(F)F | 94% (active)
Cc1[nH]c2ccccc2c(=O)c1-c1ccc(Cl)cc1 | 93% (active)
c1ccc(CN2CCC(NCc3ccccc3-c3ccc(CNCc4ccc5c(c4)OCO5)cc3)CC2)cc1 | 102% (active)
COc1ccc(-n2nc(C(=O)NCCC3=CCCCC3)c3ccccc3c2=O)cc1 | 94% (active)
Nc1nc(N)c2c(Oc3cccc4ccccc34)cccc2n1 | 96% (active)
Cc1cc(N(C)C)nc(Nc2ccc(NC(=O)Nc3ccccc3)cc2)n1 | 101% (active)
